Among the data in PubChem BioAssay are inhibition values, retold here.

Molecules are shown by their SMILES. Calls of active or inactive are those of the source. The rule behind the calls is not given here.

The target of this assay is Pantothenate synthetase (Mycobacterium tuberculosis (strain ATCC 25618 / H37Rv)) (UniProt P9WIL5). The assay can be described thus: Coupled enzyme confirmation of inhibitors against recombinant Mtb PanC (AID 375).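 Note: 0% = full reaction with vehicle and 100% = no enzyme background.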 As to conditions: coupled enzyme assay; at 10 µM, stronger effect = higher value.
Chain of Pantothenate synthetase (Mycobacterium tuberculosis (strain ATCC 25618 / H37Rv)) (P9WIL5 whole entry, looked up): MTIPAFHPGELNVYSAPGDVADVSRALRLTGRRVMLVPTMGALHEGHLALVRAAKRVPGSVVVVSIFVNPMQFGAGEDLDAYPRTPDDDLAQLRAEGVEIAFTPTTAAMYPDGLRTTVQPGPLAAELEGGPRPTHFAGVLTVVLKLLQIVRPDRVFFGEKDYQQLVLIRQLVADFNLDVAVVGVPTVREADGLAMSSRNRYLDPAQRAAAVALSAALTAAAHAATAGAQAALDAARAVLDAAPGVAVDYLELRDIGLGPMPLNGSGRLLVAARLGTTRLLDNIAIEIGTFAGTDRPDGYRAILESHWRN
In the case of `Cc1cc(=O)oc2cc(OCC(=O)OCC(=O)N3CCc4ccccc43)ccc12`, the inhibition was 3% (inactive).
As for `O=C(Nc1ccc(S(=O)(=O)NC2CCCC2)cc1)c1cnccn1`, the figure is 0% (inactive).
On to `CCOC(=O)N1CCN(C(=O)CSc2ncnc3ccccc23)CC1`, for which the inhibition was 0% (inactive).
With `CC(=O)CC(=O)Nc1ccccc1NC(C)=O` the figure was 3% (inactive); with `Cc1nc(NC2=NCN(CCCN3CCOCC3)CN2)nc2c(C)cccc12`, 0% (inactive).
Turning to `Cc1ccnc2c(N3C(=O)C4C5C=CC(C5)C4(C)C3=O)cccc12` (stereo not given), the inhibition is 0% (inactive).
With `CC1=Nn2c(nnc2-c2ccccc2)SC1` the figure was 0% (inactive); with `COc1ccc(C(=O)OC(COc2ccccc2)Cn2ccnc2)cc1` (stereo not given), 0% (inactive).
On to `Cc1c(NC(=O)c2coc(=O)c(Br)c2)c(=O)n(-c2ccccc2)n1C`, for which the inhibition is 7% (inactive).
For the compound `CC(C)Cc1cc(C(=O)Nc2c(F)cc(F)cc2Br)no1`, the inhibition is 0% (inactive).
Regarding `CCOC(=O)CSc1nnc(-c2cccnc2)n1Cc1ccccc1`, the inhibition was 0% (inactive).
As for `CC1(C)O[C@@H]2C[C@H]3[C@@H]4C[C@H](F)C5=CC(=O)CC[C@]5(C)[C@H]4[C@@H](O)C[C@]3(C)[C@]2(C(=O)CO)O1`, the figure is 7% (inactive).
Consider `COc1cccc(C(=O)Nc2ccc(C)cc2)c1`, for which the inhibition was 1% (inactive).
As for `O=C(CCN1C(=O)c2ccccc2C1=O)OCN1C(=O)c2ccccc2C1=O`, the figure is 5% (inactive).
Consider `CSc1c(C#N)c(N)c(C#N)c2c1COC(C)(C)C2`, for which the inhibition is 0% (inactive).
Turning to `O=c1cc(NCc2ccccc2)nc2n1CCCS2`, the inhibition was 0% (inactive).
With `CC(C)CNC(=O)C1CC(=O)OC12CCCCC2` (stereo not given) the figure was 5% (inactive).
As for `c1ccc(CCc2nc(-c3cccnc3)no2)cc1`, the figure is 0% (inactive); as for `CCSc1oc(-c2ccco2)nc1S(=O)(=O)c1ccccc1`, 0% (inactive).
As for `COc1ccc(Cl)cc1NC(=O)CCN1CCN(c2ccccc2C)CC1`, the figure is 0% (inactive); as for `Cc1ccc(S(=O)(=O)N2CCOCC(=O)NCCOCCNC(=O)COCC2)cc1`, 0% (inactive); as for `CN(C)c1cccc(N=C2C=C(N3CCOCC3)CC(C)(C)C2)c1`, 0% (inactive).
In the case of `O=C(COc1ccc(Cl)cc1)NCc1nnc(SCC(=O)Nc2ccc3c(c2)OCCO3)o1`, the inhibition is 3% (inactive).
Consider `COc1cc(C(=O)OCc2cc3ccccc3[nH]c2=O)cc(OC)c1OC`, for which the inhibition is 4% (inactive).
With `CCCC(=O)Nc1nc2ccc(S(N)(=O)=O)cc2s1` the figure was 0% (inactive); with `NCc1cccc(-n2cccn2)c1`, 0% (inactive).
Take `COc1ccccc1NC(=O)C1=C(C)NC(SCC(=O)c2ccc(C)cc2)=C(C#N)C1c1ccco1` (stereo not given): the inhibition is 0% (inactive).
As for `Cc1ccc(C(=O)CCC2CCCC2=O)cc1` (stereo not given), the inhibition is 0% (inactive).
For the compound `CCN(CCO)C(=O)CC(c1ccccc1)c1cc(Br)ccc1O` (stereo not given), the inhibition is 5% (inactive).
In the case of `Cc1ccc(C)c(NC(=O)c2ccc3c(c2)N(Cc2ccc(F)cc2)C(=O)CS3=O)c1` (stereo not given), the inhibition is 0% (inactive).
With `Cc1cc(C(=O)CSc2nnc(-c3ccccc3)n2C)c(C)n1C` the figure was 0% (inactive); with `Cc1cccc(NCc2ccccc2O)c1`, 3% (inactive); with `CCOc1ccc(C(=O)N(CN2CCCC2=O)c2ccc(C)cc2)cc1`, 0% (inactive).
Consider `COc1cc(C(O)c2nc3ccccc3n2C)cc(OC)c1OC` (stereo not given), for which the inhibition was 0% (inactive).
As for `COc1ccc(C(=O)Cn2c(N3CCCCC3)nc3c2c(=O)n(C)c(=O)n3C)cc1OC`, the figure is 6% (inactive); as for `COc1ccc(CCNc2oc(-c3ccccc3OC)nc2C#N)cc1`, 2% (inactive); as for `O=C(NCc1ccccc1)c1ccc(OC2CSC2)cc1`, 1% (inactive).
As for `O=C(C1CCN(c2nnc(-n3cccc3)s2)CC1)N1CCc2ccccc2C1`, the figure is 0% (inactive); as for `CCC(C)NC(=O)c1ccccc1NC(=O)C(C)N(c1ccccc1)S(C)(=O)=O` (stereo not given), 0% (inactive).
Turning to `Cc1[nH]n2c(=O)cc(Cc3ccccc3)nc2c1C#N`, the inhibition was 0% (inactive).
